Tests used:
Details in all cases: concentration: 1 μM, replicates: in singlicate; n = 1
[1] = tested on: MAP4K2
[2] = tested on: MAP4K3
[3] = tested on: MAP4K4
[4] = tested on: MAP4K5
[5] = tested on: MAPKAPK2
[6] = tested on: MAPKAPK5
[7] = tested on: MARK1
[8] = tested on: MARK2
[9] = tested on: MARK3
[10] = tested on: MARK4
[11] = tested on: MAST1
[12] = tested on: T1, MEK1
T1 construct: gene MAP2K1

[13] = tested on: T2, MEK2
T2 construct: gene MAP2K2

[14] = tested on: T3, MEK3
T3 construct: gene MAP2K3

[15] = tested on: T4, MEK4
T4 construct: gene MAP2K4

[16] = tested on: T5, MEK5
T5 construct: gene MAP2K5

[17] = tested on: T6, MEK6
T6 construct: gene MAP2K6

[18] = tested on: MELK
[19] = tested on: MERTK
[20] = tested on: MET
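Also: KINOMEscan kinase panel screen.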

Structure (SMILES)	%Inh [1]	%Inh [2]	%Inh [3]	%Inh [4]	%Inh [5]	%Inh [6]	%Inh [7]	%Inh [8]	%Inh [9]	%Inh [10]	%Inh [11]	%Inh [12]	%Inh [13]	%Inh [14]	%Inh [15]	%Inh [16]	%Inh [17]	%Inh [18]	%Inh [19]	%Inh [20]
O=c1cc(N2CCOCC2)nc2n(Cc3cccc(Cl)c3Cl)c3ccccc3n12 [GSK2299009]	0%	0%	0%	0%	32%	0%	7%	0%	0%	23%	0%	0%	0%	0%	34%	75%	0%	89%	41%	0%
Cc1nccc(-c2c(-c3ccc(F)cc3)ncn2CCCN2CCOCC2)n1.Cl [SB-282975]	0%	1%	30%	37%	0%	4%	0%	4%	7%	45%	71%	1%	33%	2%	9%	19%	0%	19%	24%	0%
CNc1cc(-c2ccc3c(N)n[nH]c3c2)nc(N)n1 [GSK2224810]	22%	20%	0%	0%	49%	0%	0%	7%	0%	0%	18%	2%	0%	0%	18%	37%	14%	48%	31%	0%
Cc1ccc(NC(=O)Nc2ccccc2)cc1-c1ccc(C(=O)Nc2ccncc2)cc1 [GSK1398471]	0%	2%	1%	0%	1%	0%	0%	1%	45%	0%	0%	0%	0%	0%	23%	4%	8%	11%	40%	4%
CC(=O)c1cccc(NC(=O)NC2CCN(c3ccnc(Nc4ccc(F)cc4)n3)C2)c1 (stereo not shown) [GSK1379710]	11%	8%	13%	16%	16%	0%	0%	0%	16%	0%	30%	6%	16%	9%	57%	34%	9%	12%	40%	0%
CCn1c(-c2ccccc2)nc2cnccc21 [SB-733416]	0%	9%	18%	8%	34%	0%	13%	0%	10%	26%	0%	0%	0%	0%	25%	37%	0%	0%	24%	0%
Fc1ccc(-c2nn3cccc(F)c3c2-c2ccncc2)cc1 [GW475620]	0%	10%	47%	24%	29%	0%	1%	0%	0%	4%	0%	0%	0%	0%	29%	8%	0%	41%	3%	0%
O=C(Nc1n[nH]c2nc(-c3ccco3)c(Br)cc12)C1CCN(Cc2ccccc2)C1.O=C(O)[C@H](O)[C@@H](O)C(=O)O (stereo not shown) [SB-742034]	14%	2%	0%	0%	5%	5%	27%	14%	0%	14%	13%	1%	25%	21%	20%	32%	16%	2%	0%	0%
FC(F)(F)c1ccccc1-c1cc(-c2c[nH]nc2-c2ccccn2)ccn1 [GW679396]	0%	0%	10%	3%	0%	8%	0%	0%	0%	12%	4%	0%	0%	0%	16%	0%	0%	0%	26%	0%
COc1ccc(Nc2nccc(N3CCC(NC(=O)C(C)c4ccc(Cl)cc4)C3)n2)cc1 (stereo not shown) [GSK1379735]	0%	11%	4%	0%	32%	0%	0%	0%	12%	0%	0%	0%	0%	0%	20%	13%	0%	7%	33%	0%
CC(C)c1ccc(O)cc1Nc1ccnc2ccc(C(F)(F)F)cc12 [GW482059]	0%	0%	26%	37%	16%	0%	0%	0%	0%	6%	0%	0%	0%	0%	22%	1%	0%	5%	13%	0%

— paper PMC5540273 (PLoS ONE, 2017)
